Results reported in PubChem BioAssay (NCI).
Compounds without any hit were thinned out: in the full panel of roughly 83,000, 20% have a hit.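 Assay: single dose, 48 h. Readout: percent growth (0 = no net growth; negative = cell death). Active: <10.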 Unmarked numbers belong to inactive results. Active and inactive are the calls of the source.

Each compound was assayed on HL-60(TB) leukemia (assay: NCI-60 one-dose screen, 48 h (100 = growth as untreated, 0 = no growth, -100 = all killed)). Conditions: 10 µM unless noted.

**Q.** For O=c1onc(-c2ccccc2)c2ccccc12, which growth is on record?
**A.** 86.8%

**Q.** For Oc1ccc(C(c2ccc(O)cc2)c2ccc(Br)cn2)cc1, which growth is on record?
**A.** 106%

**Q.** How did the growth turn out when O=C(/C=C\c1cccc([N+](=O)[O-])c1)c1ccccc1 was run?
**A.** -43.8% (active)

**Q.** For C(=C\c1c[nH]c2ccccc12)/c1ccc2ccccc2n1, which growth is on record?
**A.** 2.85% (active)

**Q.** O=c1[nH]c(CN2CCN(c3ccccc3)CC2)nc2c(Br)cc(Br)cc12 was tested. Which growth did it give?
**A.** 99.2%

**Q.** Which growth does the source give for CC(c1ccc(-n2cccn2)cc1)c1cnc(N2CCc3ccc(C(N)=O)cc3C2)s1 (stereo not given) here?
**A.** 48.9%

**Q.** With Clc1ccc([I+]c2ccc(Cl)cc2Cl)c(Cl)c1 as the compound, how does the growth read?
**A.** -38.3% (active)

**Q.** How did the growth turn out when C=C1c2c(C)nn(-c3ccc(O)cc3)c2N(C)C23C[C@@H]1C1(C)c4c(C)nn(-c5ccc(O)cc5)c4N(C)C(C)(C[C@H]12)C3 (stereo not given in full) was run?
**A.** 4.76% (active)

**Q.** For CC(=O)c1nc2ccccc2n1CCNC(N)=O, which growth is on record?
**A.** 80.5%

**Q.** With O=C(CCN1CCCC1)c1ccc([N+](=O)[O-])cc1 as the compound, how does the growth read?
**A.** -21.1% (active)

**Q.** COc1ccc(CSc2nc3cc(OC)c(OC)cc3c(=O)n2-c2ccc(Cl)cc2)cc1 was tested. Which growth did it give?
**A.** 104%

**Q.** CCN(CC)c1ccc(/C=N\NC(=O)/C=C/C=C/c2ccc3c(c2)OCO3)c(O)c1 was tested. Which growth did it give?
**A.** 2.66% (active)

**Q.** For CCCCOc1ccc(NC(=O)Nc2nnc(C)s2)cc1, which growth is on record?
**A.** 80.7%

**Q.** N#C/C(=C\c1c(-c2ccccc2)[nH]c2ccccc12)C(=O)c1ccc(Cl)cc1 was tested. Which growth did it give?
**A.** 12.7%

**Q.** N=C(N)c1ccc(-c2ccc(-c3cc(Cl)cc(Cl)c3)o2)nc1 was tested. Which growth did it give?
**A.** -74.7% (active)

**Q.** Which growth does the source give for C(=C\c1ccncc1)/c1ccncc1 here?
**A.** 105%

**Q.** For Cc1cc(Oc2ccccc2)ccc1Nc1ncnc2ccc(-c3cnc(Cl)c(NS(C)(=O)=O)c3)cc12, which growth is on record?
**A.** 30.3%

**Q.** How did the growth turn out when O=C(O)c1cccc2c1-c1ccc(Cl)cc1C2 was run?
**A.** 78.1%

**Q.** Which growth does the source give for C=C1C(=O)O[C@H]2[C@H]1CC/C(CNC(=O)Cc1c[nH]c3ccccc13)=C\CC[C@@]1(C)O[C@@H]21 here?
**A.** -52.4% (active)

**Q.** For N#Cc1nc(-c2ccccc2)oc1S(=O)(=O)N1CCN(c2ccc(F)cc2)CC1, which growth is on record?
**A.** 28.1%

**Q.** With C[C@@H]1C(=O)N(C[C@H](Cc2ccccc2)N(Cc2ccccc2)Cc2ccccc2)[C@]1(Cc1ccccc1)C(=O)OC(C)(C)C as the compound, how does the growth read?
**A.** 62.9%

**Q.** With COc1ccc(/C=N/NC(=O)Cn2nnc3ccccc32)cc1 as the compound, how does the growth read?
**A.** 105%

**Q.** C=C1SC(=Nc2c(C)cccc2C)N(c2nc(Cl)nc(Cl)n2)C12CCCCC2 was tested. Which growth did it give?
**A.** 100%

**Q.** N#C/C(C(=O)c1ccccc1)=C1/C(=O)Nc2ccc(F)cc21 was tested. Which growth did it give?
**A.** 130%

**Q.** Which growth does the source give for CCC1=CCC[C@@]2(C)CCC[C@@]3(C)CCCC(C)(C)[C@]1([O-])[O+]32 here?
**A.** 107%

**Q.** With COC(=O)[C@H](Cc1cn(C)cn1)NC(=O)[C@@H](NC(=O)Nc1cc(C(F)(F)F)cc(C(F)(F)F)c1)C(C)C as the compound, how does the growth read?
**A.** -73.5% [100 µM] (active)

**Q.** With CC[C@@]12C=CCN3CC[C@]4(c5cc(NC(=O)COc6cc(OCC(=O)Nc7cc8c(cc7OC)N(C)[C@H]7[C@@](O)(C(=O)OC)[C@H](OC(C)=O)[C@]9(CC)C=CCN%10CC[C@]87[C@@H]%109)cc7oc(-c8ccccc8)cc(=O)c67)c(OC)cc5N(C)[C@@H]4[C@](O)(C(=O)OC)[C@H]1OC(C)=O)[C@H]32 as the compound, how does the growth read?
**A.** 88.2%

**Q.** Which growth does the source give for COc1ccccc1Cn1cc2c(c1)-c1oncc1CC2 here?
**A.** 1.41% (active)

**Q.** Which growth does the source give for Nc1cc(NN=C(c2ccc(O)cc2)c2ccc(O)cc2)c([N+](=O)[O-])cc1[N+](=O)[O-] here?
**A.** 66.4%

**Q.** For CS(=O)(=O)Nc1ccc(Nc2c3ccccc3nc3cc(N)ccc23)cc1, which growth is on record?
**A.** 5.48% (active)

**Q.** Which growth does the source give for CCOC(=O)NNc1[nH]c(-c2ccc(OC)cc2)cc1C#N here?
**A.** -42.4% (active)

**Q.** With CNC(=O)c1cnc(C)nc1-c1cc(C(C)(C)C)c(O)c(C(C)(C)C)c1 as the compound, how does the growth read?
**A.** 91.1%

**Q.** Which growth does the source give for CCNCCNc1cc(C2CCCCC2)c(C#N)c2nc3ccccc3n12 here?
**A.** -62.4% (active)

**Q.** How did the growth turn out when CCNCCNc1cc(-c2ccc(C(F)(F)F)cc2)c(C#N)c2nc3cc(Cl)c(Cl)cc3n12 was run?
**A.** -56.9% (active)

**Q.** CC(=O)c1cc(Nc2cc(C)nc(N)n2)cc(C(C)=O)c1 was tested. Which growth did it give?
**A.** 96.1%

**Q.** With O=C1c2ccccc2-c2cn(Cc3ccccc3)c3cccc(c23)C1c1cccnc1 (stereo not given) as the compound, how does the growth read?
**A.** 16.3%

**Q.** How did the growth turn out when Cc1ccc2oc(=O)cc(/C(=C3/C=CC=N3)c3ccc[nH]3)c2c1 was run?
**A.** -13.6% (active)

**Q.** For CCOC(=O)CC(C#N)(CC(=O)OCC)C(=O)OCC, which growth is on record?
**A.** 102%

**Q.** How did the growth turn out when COc1cc(Cn2cc3c(c2)-c2onc(CO)c2CC3)cc(OC)c1OC was run?
**A.** 77.5%

**Q.** With Cc1cc2nc3c(=O)[nH]c(=O)nc-3n(CC=O)c2cc1C as the compound, how does the growth read?
**A.** -55.8% (active)
